In PubChem BioAssay (NCATS):
“And” between values parts separate entries of the source, which are not always exact repeats. Equal entries are not always repeated. Records with an inconclusive call do not appear. Some structures have more than one record in an assay (separate samples or runs), and their calls can disagree. Values without a mark were called inactive. The source made the active and inactive calls. The call rests on the fitted dose curve; in most records, active means well fitted inhibition curve with a large enough effect; inconclusive means small, poorly fitted or top-dose-only effect; inactive means flat fitted curve, though single readings scatter.

Assays:
HaCat [1] = assay: Cytotoxic Profiling of Annotated Libraries Using Quantitative High-Throughput Screening (AID 1296008); conditions: Five cell lines viability, CellTiter-Glo ATP luminescence, 48-72 h; max response: stronger effect = lower value; on max response: on the % scale 0 is the no-effect control and ±100 the full control effect
Procedure, shortened: (§1)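 Cells exposed to compounds for 48 or 72 hr at 37 degrees Celsius. Viability read as ATP-coupled luminescence with CellTiter-Glo after 10 min at room temperature.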

KB-3-1 = assay: as above; conditions: Five cell lines viability, CellTiter-Glo ATP luminescence, 48-72 h; max response: stronger effect = lower value
Procedure, shortened: as §1

NIH3T3 = assay: as above; conditions: Five cell lines viability, CellTiter-Glo ATP luminescence, 48-72 h; max response: stronger effect = lower value
Procedure, shortened: as §1

MCC-13 = assay: qHTS assay to identify novel small-molecules to repurpose for Merkel cell carcinoma treatment (AID 1296009); conditions: MCC and control cell lines, CellTiter-Glo viability, 72 h; series mostly up to 46 µM
Procedure, shortened: (§2)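 Cells were incubated with compound for 72 hr at 37 degree celsius before CellTiter-Glo addition. Luminescence was normalized with no-cell wells as full cytotoxicity and DMSO as baseline.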

MCC-26 = assay: as above; conditions: MCC and control cell lines, CellTiter-Glo viability, 72 h; series mostly up to 46 µM
Procedure, shortened: as §2

MKL-1 = assay: as above; conditions: MCC and control cell lines, CellTiter-Glo viability, 72 h; series mostly up to 46 µM
Procedure, shortened: as §2

P94_40 = assay: qHTS profiling for inhibitors of Plasmodium falciparum proliferation (AID 504749); conditions: P. falciparum in erythrocytes, SYBR Green DNA, 72 h; series mostly up to 28.7 µM
Procedure, shortened: (§3)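 Readout was DNA-dye fluorescence from lysed cultures, ex 485/em 535 nm. Parasitized red cells had grown 72 h with compound; data scaled between 0.29 uM artemisinin and DMSO wells and corrected using vehicle-only plates.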

PAD = assay: as above; conditions: P. falciparum in erythrocytes, SYBR Green DNA, 72 h; series mostly up to 28.7 µM
Procedure, shortened: as §3

PC26 = assay: as above; conditions: P. falciparum in erythrocytes, SYBR Green DNA, 72 h; series mostly up to 28.7 µM
Procedure, shortened: as §3

PC49 = assay: as above; conditions: P. falciparum in erythrocytes, SYBR Green DNA, 72 h; series mostly up to 28.7 µM
Procedure, shortened: as §3

SC27B = assay: as above; conditions: P. falciparum in erythrocytes, SYBR Green DNA, 72 h; series mostly up to 28.7 µM
Procedure, shortened: as §3

TAB109 = assay: as above; conditions: P. falciparum in erythrocytes, SYBR Green DNA, 72 h; series mostly up to 28.7 µM
Procedure, shortened: as §3

TAB113 = assay: as above; conditions: P. falciparum in erythrocytes, SYBR Green DNA, 72 h; series mostly up to 28.7 µM
Procedure, shortened: as §3

TAB165 = assay: as above; conditions: P. falciparum in erythrocytes, SYBR Green DNA, 72 h; series mostly up to 28.7 µM
Procedure, shortened: as §3

W2 = assay: as above; conditions: P. falciparum in erythrocytes, SYBR Green DNA, 72 h; series mostly up to 28.7 µM
Procedure, shortened: as §3

HEK293 = assay: Cytotoxic Profiling of Annotated Libraries Using Quantitative High-Throughput Screening (AID 1296008); conditions: Five cell lines viability, CellTiter-Glo ATP luminescence, 48-72 h; max response: stronger effect = lower value; on max response: on the % scale 0 is the no-effect control and ±100 the full control effect
Procedure, shortened: as §1

PC15 = assay: qHTS profiling for inhibitors of Plasmodium falciparum proliferation (AID 504749); conditions: P. falciparum in erythrocytes, SYBR Green DNA, 72 h; series mostly up to 28.7 µM
Procedure, shortened: as §3

HACAT [2] = assay: qHTS assay to identify novel small-molecules to repurpose for Merkel cell carcinoma treatment (AID 1296009); conditions: MCC and control cell lines, CellTiter-Glo viability, 72 h; series mostly up to 44.8 µM
Procedure, shortened: as §2
Further: nearly all actives have a fitted effect of over 60% in size.
Potency means the concentration at half of the fitted maximal effect.

SMILES: COCCn1c2c([n+](Cc3cnccn3)c1C)C(=O)c1ccccc1C2=O
- Potency (HaCat [1]): 0.0743 µM (active)
- Potency (KB-3-1): 0.0148 µM (active)
- Potency (NIH3T3): 16.6 µM (active)
- Potency (MCC-13): 590 nM (active)
- Potency (MCC-26): 296 nM (active)
- Potency (MKL-1): 2.3 nM (active)

SMILES: C[C@@H](Oc1cc(-n2cnc3ccc(CN4CCN(C)CC4)cc32)sc1C(N)=O)c1ccccc1C(F)(F)F
- Potency (KB-3-1): 0.0118 µM (active)
- Potency (NIH3T3): 0.662 µM (active)
- Potency (MKL-1): 29.6 nM (active)

SMILES: Nc1ccn([C@@H]2O[C@H](CO)[C@H](O)C2(F)F)c(=O)n1
- Potency (P94_40): 316 nM (active)
- Potency (PAD): 708 nM (active)
- Potency (PC26): 4780 nM (active)
- Potency (PC49): 708 nM (active)
- Potency (SC27B): 3980 nM (active)
- Potency (TAB109): 5010 nM (active)
- Potency (TAB113): 3980 nM (active)
- Potency (TAB165): 3980 nM (active)
- Potency (W2): 190 nM (active)

SMILES: CC(=O)Nc1sc2c(c1-c1nc3ccccc3s1)CNC2
- Potency (HEK293): 11.8 µM (active)
- Potency (KB-3-1): 23.5 µM (active)
- Potency (MCC-13): inactive
- Potency (MCC-26): inactive

SMILES: CN(c1ncccc1CNc1nc(Nc2ccc3c(c2)CC(=O)N3)ncc1C(F)(F)F)S(C)(=O)=O
- Potency (HEK293): 3.72 µM (active)
- Potency (HaCat [1]): 16.6 µM (active)
- Potency (KB-3-1): 7.43 µM (active)
- Potency (MKL-1): 9350 nM (active)

SMILES: Cc1cc(Nc2cc(NC(=O)c3c(Cl)cccc3Cl)ccn2)nc(N)n1
- Potency (HEK293): 0.935 µM (active)
- Potency (KB-3-1): 0.418 µM (active)
- Potency (NIH3T3): 3.72 µM (active)

SMILES: CCCCN1CCC(CNC(=O)c2c3n(c4ccccc24)CCCO3)CC1
- Potency (MCC-13): inactive

SMILES: C[C@]1(CO)CN(c2cc(C(=O)Nc3ccc4c(c3)-c3c(c(C(N)=O)nn3-c3ccc(F)cc3)CC4)c(Cl)cn2)C[C@@]1(C)CO
- Potency (HEK293): 4.69 µM (active) and 9.2 µM (active)
- Potency (HaCat [1]): 13.2 µM (active)
- max response (KB-3-1): -15.8%
- max response (NIH3T3): -26%

SMILES: C[C@@H]1COC(Nc2ccc3ncnc(Nc4ccc(OCc5nccs5)c(Cl)c4)c3c2)=N1
- Potency (HEK293): 8.33 µM (active) and 16.4 µM (active)
- Potency (HaCat [1]): 1.66 µM (active) and 1.3 µM (active)
- max response (KB-3-1): -27.7%
- max response (NIH3T3): -19.2%
- outcome (NIH3T3): inactive
- Potency (MCC-13): inactive
- Potency (MCC-26): inactive

SMILES: CC[C@H]1CN2CCc3cc(OC)c(OC)cc3[C@H]2C[C@@H]1C[C@@H]1NCCc2cc(OC)c(OC)cc21
- Potency (P94_40): 251 nM (active)
- Potency (PAD): 355 nM (active)
- Potency (PC15): 282 nM (active)
- Potency (PC26): 601 nM (active)
- Potency (PC49): 141 nM (active)
- Potency (SC27B): 398 nM (active)
- Potency (TAB109): 251 nM (active)
- Potency (TAB113): 316 nM (active)
- Potency (TAB165): 316 nM (active)
- Potency (W2): 151 nM (active)

SMILES: C=CC(=O)Nc1cc2c(Nc3ccc(F)c(Cl)c3)ncnc2cc1OCCCN1CCOCC1
- Potency (HEK293): 7.5 µM (active)
- Potency (HaCat [1]): 0.0094 µM (active)
- outcome (KB-3-1): inactive
- Potency (NIH3T3): 4.73 µM (active)
- Potency (MCC-13): inactive

SMILES: O=c1[nH]nc(Sc2ncc([N+](=O)[O-])s2)n1-c1ccc2c(c1)OCCO2
- Potency (HEK293): 9.35 µM (active)
- Potency (HaCat [1]): 18.7 µM (active)
- Potency (NIH3T3): 8.33 µM (active)
- Potency (MCC-13): 11800 nM (active)
- Potency (MKL-1): 3720 nM (active)

SMILES: Cc1c(NC(=O)OC[C@@H]2COCCN2)cn2ncnc(Nc3ccc4c(cnn4Cc4cccc(F)c4)c3)c12
- Potency (HEK293): 14.8 µM (active) and 23.1 µM (active)
- Potency (HaCat [1]): 4.69 µM (active) and 2.91 µM (active)
- max response (KB-3-1): -29.5%
- Potency (NIH3T3): 20.9 µM (active)
- max response (NIH3T3): 3.43%
- Potency (MCC-13): inactive
- Potency (MKL-1): inactive

SMILES: CN1CCN(c2ccc3nc(-c4c(N)c5c(F)cccc5[nH]c4=O)[nH]c3c2)CC1
- Potency (HEK293): 1.66 µM (active)
- Potency (KB-3-1): 16.6 µM (active)
- Potency (NIH3T3): 1.32 µM (active)
- Potency (MKL-1): 8330 nM (active)

SMILES: Cc1cnc(-c2cnc(NCCNc3ccc(C#N)cn3)nc2-c2ccc(Cl)cc2Cl)[nH]1
- max response (HEK293): -23.2% and -27.2%
- outcome (HaCat [1]): inactive
- max response (KB-3-1): -14.7% and -1.89%
- outcome (NIH3T3): inactive
- Potency (HACAT [2]): inactive
- Potency (MCC-26): inactive
- Potency (MKL-1): inactive

SMILES: Nc1ccc(S(=O)(=O)Nc2ncccn2)cc1
- Potency (P94_40): inactive
- Potency (PAD): inactive
- Potency (PC15): inactive
- Potency (PC26): inactive
- Potency (PC49): inactive
- Potency (SC27B): inactive
- Potency (TAB109): inactive
- Potency (TAB113): inactive
- Potency (TAB165): inactive
- Potency (W2): inactive
- Potency (HACAT [2]): inactive
- Potency (MCC-13): inactive
- Potency (MCC-26): inactive
- Potency (MKL-1): inactive

SMILES: Nc1ncnc2c1c(-c1cccc(OCc3ccccc3)c1)cn2C1CC(CN2CCCC2)C1 (stereo not drawn)
- max response (HaCat [1]): -11.4%
- outcome (HaCat [1]): inactive
- Potency (KB-3-1): 18.7 µM (active)
- Potency (NIH3T3): 14.8 µM (active) and 16.4 µM (active)
- Potency (HACAT [2]): inactive
- Potency (MCC-13): inactive

SMILES: COC(=O)C1=C(C)NC(C)=C(C(=O)OCCN2CCN(C(c3ccccc3)c3ccccc3)CC2)C1c1cccc([N+](=O)[O-])c1 (stereo not drawn)
- Potency (P94_40): 2000 nM (active)
- Potency (PAD): 3160 nM (active)
- Potency (PC15): 10000 nM (active)
- Potency (PC26): 1900 nM (active)
- Potency (PC49): 5010 nM (active)
- Potency (SC27B): 2240 nM (active)
- Potency (TAB109): 3550 nM (active)
- Potency (TAB113): 2000 nM (active)
- Potency (TAB165): 2240 nM (active)
- Potency (W2): 1350 nM (active)
- Potency (HEK293): 11.9 µM (active)
- max response (KB-3-1): -4.82%
- Potency (MCC-26): inactive

SMILES: O=C(O)c1ccc2cc(-c3ccc(O)c(C45CC6CC(CC(C6)C4)C5)c3)ccc2c1
- Potency (HEK293): 1.87 µM (active)
- max response (KB-3-1): 7.83%
- Potency (NIH3T3): 1.66 µM (active)
- Potency (MCC-13): 2640 nM (active)
- Potency (MCC-26): 2960 nM (active)
- Potency (MKL-1): 2350 nM (active)

SMILES: COC(=O)Nc1nc2ccc(C(=O)c3ccc(F)cc3)cc2[nH]1
- Potency (HEK293): 590 nM (active) and 820 nM (active)
- outcome (HaCat [1]): inactive
- Potency (KB-3-1): 833 nM (active) and 1.46 µM (active)
- Potency (HACAT [2]): inactive

SMILES: COc1cc2ncnc(Nc3ccc(F)c(Cl)c3)c2cc1NC(=O)C=CCN1CCCCC1
- max response (HaCat [1]): -96.7%
- outcome (KB-3-1): inactive
- max response (NIH3T3): -20.4%
- Potency (MCC-13): inactive
- Potency (MCC-26): inactive

SMILES: Nc1ccn([C@@H]2CS[C@H](CO)O2)c(=O)n1
- Potency (P94_40): inactive
- Potency (PAD): inactive
- Potency (PC15): inactive
- Potency (PC26): inactive
- Potency (PC49): inactive
- Potency (SC27B): inactive
- Potency (TAB109): inactive
- Potency (TAB113): inactive
- Potency (TAB165): inactive
- Potency (W2): inactive

SMILES: CCN1CCN(Cc2ccc(-c3cc4c(N[C@H](C)c5ccccc5)ncnc4[nH]3)cc2)CC1
- Potency (HaCat [1]): 1.48 µM (active)
- max response (KB-3-1): -20%
- Potency (NIH3T3): 16.6 µM (active)
- Potency (MCC-13): 4180 nM (active)

SMILES: COc1c(N2C[C@@H]3CCCN[C@H]3C2)c(F)cc2c(=O)c(C(=O)O)cn(C3CC3)c12
- Potency (P94_40): inactive
- Potency (PAD): inactive
- Potency (PC15): inactive
- Potency (PC26): inactive
- Potency (PC49): inactive
- Potency (SC27B): inactive
- Potency (TAB113): inactive
- Potency (TAB165): inactive
- Potency (W2): inactive

SMILES: Cn1cncc1[C@@](N)(c1ccc(Cl)cc1)c1ccc2c(c1)c(-c1cccc(Cl)c1)cc(=O)n2C
- Potency (HEK293): 0.148 µM (active)
- Potency (KB-3-1): 14.8 µM (active)
- Potency (MKL-1): 4690 nM (active)
